# Measured values reported in the supplement of paper PMC4466140.
# What was measured:
# Experiment in all cases: SPOT peptide array binding signal intensity (averaged, normalized) (arbitrary units (background-subtracted, floor 0; scale differs between SH3 domains)); higher = stronger binding of the SH3 domain to the peptide
# AgAbp1 = molecular target: AgAbp1
# Summary of the method: (§1)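 Peptides were synthetic 15-mers on cellulose membranes, with every cysteine replaced by serine. They were incubated overnight at 4°C with GST-SH3 domains from four yeast species at 10 μg/ml in TBS-based blocking buffer. Binding signal, the replicate-averaged normalized and background-subtracted spot intensity, is in arbitrary units that differ between domains.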
# AgBbc1 = molecular target: AgBbc1
# Summary of the method: as §1
# AgBem1-D1 = molecular target: AgBem1-D1
# Summary of the method: as §1
# AgBzz1-D1 = molecular target: AgBzz1-D1
# Summary of the method: as §1
# AgBzz1-D2 = molecular target: AgBzz1-D2
# Summary of the method: as §1
# AgCyk3 = molecular target: AgCyk3
# Summary of the method: as §1
# AgFus1 = molecular target: AgFus1
# Summary of the method: as §1
# AgHof1 = molecular target: AgHof1
# Summary of the method: as §1
# AgHse1 = molecular target: AgHse1
# Summary of the method: as §1
# AgLsb1 = molecular target: AgLsb1
# Summary of the method: as §1
# AgLsb4 = molecular target: AgLsb4
# Summary of the method: as §1
# AgMyo5 = molecular target: AgMyo5
# Summary of the method: as §1
# AgNbp2 = molecular target: AgNbp2
# Summary of the method: as §1
# AgRvs167 = molecular target: AgRvs167
# Summary of the method: as §1
# AgSho1 = molecular target: AgSho1
# Summary of the method: as §1
# AgSla1-D1-D2 = molecular target: AgSla1-D1-D2
# Summary of the method: as §1
# AgSla1-D3 = molecular target: AgSla1-D3
# Summary of the method: as §1
# CaAbp1-D1 = molecular target: CaAbp1-D1
# Summary of the method: as §1
# CaAbp1-D2 = molecular target: CaAbp1-D2
# Summary of the method: as §1
# CaBbc1 = molecular target: CaBbc1
# Summary of the method: as §1
# CaBem1-D1 = molecular target: CaBem1-D1
# Summary of the method: as §1
# CaBzz1-D1 = molecular target: CaBzz1-D1
# Summary of the method: as §1
# CaBzz1-D2 = molecular target: CaBzz1-D2
# Summary of the method: as §1
# CaCyk3 = molecular target: CaCyk3
# Summary of the method: as §1
# CaFus1 = molecular target: CaFus1
# Summary of the method: as §1
# CaHof1 = molecular target: CaHof1
# Summary of the method: as §1
# CaHse1 = molecular target: CaHse1
# Summary of the method: as §1
# CaLsb1 = molecular target: CaLsb1
# Summary of the method: as §1
# CaLsb4 = molecular target: CaLsb4
# Summary of the method: as §1
# CaMyo5 = molecular target: CaMyo5
# Summary of the method: as §1
# CaNbp2 = molecular target: CaNbp2
# Summary of the method: as §1
# CaRvs167 = molecular target: CaRvs167
# Summary of the method: as §1
# CaRvs167-3 = molecular target: CaRvs167-3
# Summary of the method: as §1
# CaSho1 = molecular target: CaSho1
# Summary of the method: as §1
# CaSla1-D1-D2 = molecular target: CaSla1-D1-D2
# Summary of the method: as §1
# CaSla1-D3 = molecular target: CaSla1-D3
# Summary of the method: as §1
# ScAbp1 = molecular target: ScAbp1
# Summary of the method: as §1
# ScBbc1 = molecular target: ScBbc1
# Summary of the method: as §1
# ScBem1-D1 = molecular target: ScBem1-D1
# Summary of the method: as §1
# ScBzz1-D1 = molecular target: ScBzz1-D1
# Summary of the method: as §1
# ScBzz1-D2 = molecular target: ScBzz1-D2
# Summary of the method: as §1
# ScCyk3 = molecular target: ScCyk3
# Summary of the method: as §1
# ScFus1 = molecular target: ScFus1
# Summary of the method: as §1
# ScHof1 = molecular target: ScHof1
# Summary of the method: as §1
# ScHse1 = molecular target: ScHse1
# Summary of the method: as §1
# ScLsb1 = molecular target: ScLsb1
# Summary of the method: as §1
# ScLsb2 = molecular target: ScLsb2
# Summary of the method: as §1
# ScLsb3 = molecular target: ScLsb3
# Summary of the method: as §1
# ScLsb4 = molecular target: ScLsb4
# Summary of the method: as §1
# ScMyo3 = molecular target: ScMyo3
# Summary of the method: as §1
# ScMyo5 = molecular target: ScMyo5
# Summary of the method: as §1
# ScNbp2 = molecular target: ScNbp2
# Summary of the method: as §1
# ScPex13 = molecular target: ScPex13
# Summary of the method: as §1
# ScRvs167 = molecular target: ScRvs167
# Summary of the method: as §1
# ScSho1 = molecular target: ScSho1
# Summary of the method: as §1
# ScSla1-D1-D2 = molecular target: ScSla1-D1-D2
# Summary of the method: as §1
# ScSla1-D3 = molecular target: ScSla1-D3
# Summary of the method: as §1
# SpAbp1-D1 = molecular target: SpAbp1-D1
# Summary of the method: as §1
# SpBbc1 = molecular target: SpBbc1
# Summary of the method: as §1
# SpBzz1-D1 = molecular target: SpBzz1-D1
# Summary of the method: as §1
# SpBzz1-D2 = molecular target: SpBzz1-D2
# Summary of the method: as §1
# SpCyk3 = molecular target: SpCyk3
# Summary of the method: as §1
# SpHof1 = molecular target: SpHof1
# Summary of the method: as §1
# SpHof1-2 = molecular target: SpHof1-2
# Summary of the method: as §1
# SpHof1-3 = molecular target: SpHof1-3
# Summary of the method: as §1
# SpHse1 = molecular target: SpHse1
# Summary of the method: as §1
# SpLsb1 = molecular target: SpLsb1
# Summary of the method: as §1
# SpLsb4 = molecular target: SpLsb4
# Summary of the method: as §1
# SpMyo1 = molecular target: SpMyo1
# Summary of the method: as §1
# SpNbp2 = molecular target: SpNbp2
# Summary of the method: as §1
# SpPex13 = molecular target: SpPex13
# Summary of the method: as §1
# SpRvs167 = molecular target: SpRvs167
# Summary of the method: as §1
# SpSla1-D1-D2 = molecular target: SpSla1-D1-D2
# Summary of the method: as §1
# SpSla1-D3 = molecular target: SpSla1-D3
# Summary of the method: as §1
binder,measurement,setting,value
NSMRPPLLIPAATTK,SPOT peptide array binding signal intensity,AgAbp1,0.5
same,SPOT peptide array binding signal intensity,AgBbc1,13.5
same,SPOT peptide array binding signal intensity,AgBem1-D1,450
same,SPOT peptide array binding signal intensity,AgBzz1-D1,19
same,SPOT peptide array binding signal intensity,AgBzz1-D2,16.5
same,SPOT peptide array binding signal intensity,AgCyk3,1
same,SPOT peptide array binding signal intensity,AgFus1,384
same,SPOT peptide array binding signal intensity,AgHof1,20.5
same,SPOT peptide array binding signal intensity,AgHse1,210
same,SPOT peptide array binding signal intensity,AgLsb1,128
same,SPOT peptide array binding signal intensity,AgLsb4,12
same,SPOT peptide array binding signal intensity,AgMyo5,15
same,SPOT peptide array binding signal intensity,AgNbp2,114
same,SPOT peptide array binding signal intensity,AgRvs167,2.33
same,SPOT peptide array binding signal intensity,AgSho1,390
same,SPOT peptide array binding signal intensity,AgSla1-D1-D2,4
same,SPOT peptide array binding signal intensity,AgSla1-D3,1.75
same,SPOT peptide array binding signal intensity,CaAbp1-D1,63.5
same,SPOT peptide array binding signal intensity,CaAbp1-D2,121
same,SPOT peptide array binding signal intensity,CaBbc1,47.2
same,SPOT peptide array binding signal intensity,CaBem1-D1,378
same,SPOT peptide array binding signal intensity,CaBzz1-D1,190
same,SPOT peptide array binding signal intensity,CaBzz1-D2,111
same,SPOT peptide array binding signal intensity,CaCyk3,5.5
same,SPOT peptide array binding signal intensity,CaFus1,1550
same,SPOT peptide array binding signal intensity,CaHof1,0.5
same,SPOT peptide array binding signal intensity,CaHse1,103
same,SPOT peptide array binding signal intensity,CaLsb1,13.2
same,SPOT peptide array binding signal intensity,CaLsb4,516
same,SPOT peptide array binding signal intensity,CaMyo5,133
same,SPOT peptide array binding signal intensity,CaNbp2,291
same,SPOT peptide array binding signal intensity,CaRvs167,83.8
same,SPOT peptide array binding signal intensity,CaRvs167-3,3.75
same,SPOT peptide array binding signal intensity,CaSho1,1320
same,SPOT peptide array binding signal intensity,CaSla1-D1-D2,244
same,SPOT peptide array binding signal intensity,CaSla1-D3,317
same,SPOT peptide array binding signal intensity,ScAbp1,4
same,SPOT peptide array binding signal intensity,ScBbc1,1.5
same,SPOT peptide array binding signal intensity,ScBem1-D1,≤ 0
same,SPOT peptide array binding signal intensity,ScBzz1-D1,7.5
same,SPOT peptide array binding signal intensity,ScBzz1-D2,19.5
same,SPOT peptide array binding signal intensity,ScCyk3,6
same,SPOT peptide array binding signal intensity,ScFus1,508
same,SPOT peptide array binding signal intensity,ScHof1,≤ 0
same,SPOT peptide array binding signal intensity,ScHse1,160
same,SPOT peptide array binding signal intensity,ScLsb1,232
same,SPOT peptide array binding signal intensity,ScLsb2,1
same,SPOT peptide array binding signal intensity,ScLsb3,303
same,SPOT peptide array binding signal intensity,ScLsb4,208
same,SPOT peptide array binding signal intensity,ScMyo3,47.5
same,SPOT peptide array binding signal intensity,ScMyo5,8.5
same,SPOT peptide array binding signal intensity,ScNbp2,150
same,SPOT peptide array binding signal intensity,ScPex13,222
same,SPOT peptide array binding signal intensity,ScRvs167,53.7
same,SPOT peptide array binding signal intensity,ScSho1,562
same,SPOT peptide array binding signal intensity,ScSla1-D1-D2,266
same,SPOT peptide array binding signal intensity,ScSla1-D3,430
same,SPOT peptide array binding signal intensity,SpAbp1-D1,27
same,SPOT peptide array binding signal intensity,SpBbc1,2.75
same,SPOT peptide array binding signal intensity,SpBzz1-D1,273
same,SPOT peptide array binding signal intensity,SpBzz1-D2,53.8
same,SPOT peptide array binding signal intensity,SpCyk3,3
same,SPOT peptide array binding signal intensity,SpHof1,36
same,SPOT peptide array binding signal intensity,SpHof1-2,31.8
same,SPOT peptide array binding signal intensity,SpHof1-3,41
same,SPOT peptide array binding signal intensity,SpHse1,444
same,SPOT peptide array binding signal intensity,SpLsb1,34.2
same,SPOT peptide array binding signal intensity,SpLsb4,761
same,SPOT peptide array binding signal intensity,SpMyo1,56.2
same,SPOT peptide array binding signal intensity,SpNbp2,116
same,SPOT peptide array binding signal intensity,SpPex13,37
same,SPOT peptide array binding signal intensity,SpRvs167,68.2
same,SPOT peptide array binding signal intensity,SpSla1-D1-D2,≤ 0
same,SPOT peptide array binding signal intensity,SpSla1-D3,200
